We go through 94 molecules from PubChem BioAssay AID1626 (SRMLSC, 2009).

Among all 220,000 compounds or so, about 2,000 (0.91%) were called active. Inconclusive results (about 2%) are left out. Cut-off read from the data, not from the text of the source: inconclusive = inhibition above about 80% without an active follow-up result; inactive = below that; test concentration not stated here. The list is a sample of the results. Potency and affinity values are given separately.

The assay can be described thus: M. tuberculosis H37Rv growth inhibitors, H37Rv strain (AID 1626).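 Note: bacteria incubated seven days before Alamar blue readout; 0% = bacteria only wells and 100% = bacteria with antibiotic wells.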 As to conditions: hits give high values, concentration not given here.
Consider `CCC(C)C(=O)Nc1cccc(SC)c1` (centres undefined), for which the inhibition (as a rule, the drop in the measured response relative to a control, in per cent) is 0.86% (inactive).
`COc1cc2[nH]c(=S)nc(NC3CCCC3)c2cc1OC`: the inhibition is 0.6% (inactive).
As for `CCN(CC)NC(=O)Nc1ccccc1`, the inhibition was -12% (inactive).
The result for `CCOc1ccc(NC(=O)CSc2nnc(Cc3cccn3C)n2-c2ccc(F)cc2)cc1` reads -6.5% (inactive).
Regarding `Nc1ncnc2c1ncn2C1OC(CO)C(O)C1O` (centres undefined), the inhibition is -1.34% (inactive).
Regarding `Nc1ncnc2c1ncn2[C@@H]1O[C@H](CO)[C@@H](O)[C@H]1O`, the inhibition is -2.69% (inactive).
Regarding `Nc1nc(F)nc2c1ncn2[C@@H]1O[C@H](CO)[C@@H](O)[C@@H]1O`, the inhibition is 72.3% (inactive).
Regarding `Nc1ncnc2c1ncn2[C@@H]1O[C@H](CO)[C@@H](O)[C@@H]1O`, the inhibition is -0.73% (inactive).
As to `CC(=O)Oc1ccc(N2C(=O)C3C(C2=O)C(C(=O)c2ccc(Cl)cc2)N2CCCC32)cc1` (centres undefined), the inhibition was -5.33% (inactive).
For `CCOC(=O)/C=C1\SCC(=O)N1CC(=O)NC12CC3CC(CC(C3)C1)C2`, the inhibition is 6.97% (inactive).
Turning to `CN(C)/C=C1\C(=O)N(c2ccc(Cl)cc2)CS1(=O)=O`, the inhibition is -3.16% (inactive).
Regarding `CC1CCN(c2c(NCC3CCC(C(=O)NCCc4ccc(Cl)cc4)CC3)c(=O)c2=O)CC1` (centres undefined), the inhibition was 11.6% (inactive).
In the case of `O=C(C1CCC(CNc2c(N3CCCCC3)c(=O)c2=O)CC1)N1CCCC1` (centres undefined) it was -3.71% (inactive).
The result for `O=C(NCc1ccc(Cl)cc1)C1CCC(CNc2c(N3CCCCC3)c(=O)c2=O)CC1` (centres undefined) reads 5.8% (inactive); that for `CC1CCN(c2c(NCC3CCC(C(=O)N4CCCC(C)C4)CC3)c(=O)c2=O)CC1` (centres undefined), -5.27% (inactive).
Regarding `CCNC(=O)CC1C(=O)N(CC)C(=S)N1NC(=O)c1ccccc1` (centres undefined), the inhibition is -3.85% (inactive).
The result for `CCCCOc1ccc(C(NC(=O)OCC)NC(=O)OCC)cc1` reads 5.59% (inactive); that for `CC(C)OC(=O)CN1C(=O)C(C)(C)Oc2ccc(C(=O)NC3CC3)cc21`, -5.84% (inactive); that for `Cc1cc(C(=O)C(C)Cl)c(C)n1Cc1ccco1` (centres undefined), 0.64% (inactive).
On to `Cc1cc(C(=O)COc2ccccc2C(N)=O)c(C)n1CC1CCCO1` (centres undefined), for which the inhibition was 1.33% (inactive).
Consider `Cc1cc(C(=O)COc2ccccc2C(N)=O)c(C)n1C`, for which the inhibition was 0.29% (inactive).
As to `COC(=O)c1ccc(-n2c(C)cc(C(=O)CCl)c2C)cc1`, the inhibition is 53.5% (inactive).
For `Cc1cc(C(=O)CSc2ncccn2)c(C)n1Cc1ccco1`, the inhibition was 6.3% (inactive).
Take `Cc1cc(C(=O)CCl)c(C)n1CCc1ccccc1`: the inhibition was 66.4% (inactive).
In the case of `COc1ccc(C(=O)c2ccc(OC)cc2OC)cc1` it was 0.13% (inactive); in that of `Cc1ccc(N=CC=C2OC(C)(C)C(C)(C)O2)c(C)c1`, -2.12% (inactive).
As for `CC(=O)C1=C(O)C(=O)N(CCc2c[nH]c3ccccc23)C1c1cccc(O)c1` (centres undefined), the inhibition is 1.15% (inactive).
Regarding `CC(C)=CC(=O)Nc1ccc2c(c1)OCO2`, the inhibition is -4.24% (inactive).
As for `CS(=O)(=O)N(CC(=O)Nc1cccc([N+](=O)[O-])c1)c1ccccc1`, the inhibition was -4.25% (inactive).
In the case of `Cn1c(=O)n(Cc2ccccc2)c2ccccc21`, the inhibition is -7.14% (inactive).
Take `NNc1nc2c(F)cccc2s1`: the inhibition is 8.41% (inactive).
`COc1cccc2sc(Nc3nnc(-c4ccccc4Cl)o3)nc12`: the inhibition is 52.8% (inactive).
In the case of `COc1cccc2sc(Nc3nnc(-c4cccs4)o3)nc12` it was -3.65% (inactive); in that of `Fc1cccc2sc(Nc3nc4c(F)cccc4s3)nc12`, 43% (inactive); in that of `COc1ccc(-c2nnc(Nc3nc4c(OC)cccc4s3)o2)c(OC)c1`, 3.73% (inactive).
In the case of `COc1ccccc1-c1nnc(Nc2nc3c(OC)cccc3s2)o1` it was 8.74% (inactive).
Take `O=C(COC(=O)c1cccc2ccccc12)NCC1CCCO1` (centres undefined): the inhibition is -2.85% (inactive).
`CCn1cc(C2C3=C(CC(C)(C)CC3=O)N(c3ccccc3)C3=C2C(=O)CC(C)(C)C3)c(C)n1`: the inhibition is -3.23% (inactive).
The result for `CCC1=C(OC(=O)N(CC)CC)N2C(=O)OC(=NCCOC)[C@]2(Cc2ccccc2)[C@H]2C1=CC[C@H]1C(=O)NC(=O)[C@H]12` reads 10.1% (inactive); that for `O=C(NC1CCCCC1)c1nn2c(C(F)(F)F)cc(-c3ccco3)nc2c1Br`, 1.53% (inactive); that for `COCCn1c(SCC(=O)Nc2ccccc2OC)nc2c(oc3ccccc32)c1=O`, 3.65% (inactive).
`COc1ccc(SCCC(=O)NCc2ccncc2)cc1`: the inhibition was -7.49% (inactive).
Regarding `Cc1cccc(N2CCN(C(=O)c3cccc(N4C(=O)C5CC=CC(C)C5C4=O)c3)CC2)c1C` (centres undefined), the inhibition was -7% (inactive).
With `COc1ccc(C2C(C(=O)Nc3ccc(F)cc3)=C(C)Nc3nc(CCCO)nn32)cc1` (centres undefined), the inhibition is -9.75% (inactive).
On to `CCc1ccc2c(c1)C(=O)c1ccccc1C2=O`, for which the inhibition was 7.07% (inactive).
For `O=C1c2ccccc2-c2nnc(-c3ccccc3)cc21`, the inhibition is -2.39% (inactive).
Take `Nc1ccc2c(c1)CC(=O)c1ccccc1S2`: the inhibition is 9.71% (inactive).
In the case of `Nc1ccc2c(c1)CCC2=O`, the inhibition is -8.13% (inactive).
For the molecule `CC(C)(C)c1ccc2c(c1)C(=O)c1ccccc1C2=O`, the inhibition is 7.48% (inactive).
In the case of `Cc1ccc(-c2ccc3c(c2)S(=O)(=O)c2ccccc2C3=O)cc1` it was -4.26% (inactive); in that of `O=C(OCC(=O)N1CCN(C(=O)c2ccco2)CC1)c1cccc(S(=O)(=O)N2CCc3ccccc32)c1`, 2.78% (inactive); in that of `CC(C)C(=O)N1CCN(c2ccc([N+](=O)[O-])cc2Cl)CC1`, 0.58% (inactive).
On to `COc1ccc(/C=N/NC(=O)C(C)n2nnc3ccccc32)cc1OC` (centres undefined), for which the inhibition was -3.28% (inactive).
Turning to `C=CCN1C(=O)C(Cc2ccc(OC)cc2)S/C1=N\N=C\c1cccs1` (centres undefined), the inhibition is -5.41% (inactive).
The result for `COc1ccc(OC)c(C(=O)c2ccc(C(=O)N3CCCCC3)cc2)c1` reads -2.08% (inactive); that for `CCc1ccc2c(c1)C(O)(CC(=O)c1cccs1)C(=O)N2` (centres undefined), 3.05% (inactive); that for `Cc1cc(Br)c2c(c1)/C(=C/C(=O)c1cccs1)C(=O)N2`, 79.9% (inactive).
On to `Cc1cccc2c1NC(=O)/C2=C\C(=O)c1cccs1`, for which the inhibition was 12.6% (inactive).
Regarding `O=C(/C=C1\C(=O)Nc2ccccc21)/C=C1\C(=O)Nc2ccccc21`, the inhibition is 9.02% (inactive).
Turning to `Cn1c(N)c(C(=O)COC(=O)C2CC(=O)N(Cc3ccccc3)C2)c(=O)n(C)c1=O` (centres undefined), the inhibition is 0.39% (inactive).
In the case of `CC(C)(C)Nc1nc(SCC(=O)Nc2ccccc2)nc(N2CCOCC2)n1` it was -1.07% (inactive); in that of `O=C(Nc1ccccc1)c1ccn[nH]1`, -7.96% (inactive); in that of `COc1ccccc1CNc1ncnc2cc(Cl)ccc12`, -2.22% (inactive).
Regarding `CC(C)N1CCC(N2CCN(C/C=C/c3ccccc3)CC2CCO)CC1` (centres undefined), the inhibition was -1.35% (inactive).
`Cc1ccc(C(c2nnnn2C(C)(C)C)N2CCN(C3CCCC3)CC2)cc1` (centres undefined): the inhibition was -4.57% (inactive).
Turning to `Cc1cc(C)c(-c2cc(NC(=O)CSc3nncn3C)n(-c3ccccc3)n2)cc1C`, the inhibition is 5.63% (inactive).
On to `CCOC(=O)C1=C(CC)Nc2ccccc2N=C1NC(=O)Nc1ccccc1OC`, for which the inhibition was 5.38% (inactive).
In the case of `CCOC(=O)C1=C(CC)Nc2ccccc2N=C1NC(=O)c1cc(S(=O)(=O)N(C)C)ccc1Cl` it was 5.31% (inactive).
With `Cc1ccc(SCc2cc(=O)[nH]c(/N=C(\N)Nc3cccc4ccccc34)n2)cc1`, the inhibition is 2.6% (inactive).
Take `COc1cc(C2C3=C(CC(C)(C)CC3=O)NC3=C2C(=O)c2ccccc23)ccc1O` (centres undefined): the inhibition is 2.3% (inactive).
In the case of `CC1(C)CC(=O)C2=C(C1)NC1=C(C(=O)c3ccccc31)C2c1ccc(Cl)cc1` (centres undefined) it was 44.9% (inactive); in that of `CC1(C)CC(=O)C2=C(C1)NC1=C(C(=O)c3ccccc31)C2c1cccnc1` (centres undefined), 11.2% (inactive); in that of `CC1(C)CC(=O)C2=C(C1)NC1=C(C(=O)c3ccccc31)C2c1ccc(O)cc1` (centres undefined), 7.92% (inactive).
For the molecule `CC1(C)CC(=O)C2=C(C1)NC1=C(C(=O)c3ccccc31)C2c1ccccc1` (centres undefined), the inhibition was 14.8% (inactive).
For the molecule `Cc1ccc(C2C3=C(CC(C)(C)CC3=O)NC3=C2C(=O)c2ccccc23)cc1` (centres undefined), the inhibition was 9.84% (inactive).
The result for `CCN(CC)S(=O)(=O)c1cccc(C(=O)N/N=C2\CCCC(=O)C2)c1` reads -9.95% (inactive).
The result for `CCNc1nc(SCCOc2ccc(Br)cc2)nc(N(C)C)n1` reads -0.8% (inactive); that for `Cc1nn(C)c(C)c1S(=O)(=O)N1CCC(C(=O)NCCC2=CCCCC2)CC1`, -9.44% (inactive).
As to `Cc1ccc(C)c(-c2cc(C(=O)Nc3cccc(C(=O)O)c3)c3ccccc3n2)c1`, the inhibition was 2.58% (inactive).
In the case of `COc1ccc(/C=C/C2=NN(Cc3ccccc3)C(=O)CC2)cc1` it was -0.13% (inactive); in that of `Cc1cc(N2CCN(C)CC2)nc(-c2ccccc2O)n1`, -1.49% (inactive); in that of `O=C(Nc1ccc2nc(-c3ccccc3)oc2c1)c1ccco1`, -2.22% (inactive).
The result for `Cc1cccc(OCC(=O)Nc2cccc(-c3nnc(-c4ccccc4)o3)c2)c1C` reads 3.74% (inactive); that for `CCC(=O)Nc1ccc(-c2nnc(-c3ccccc3)o2)cc1`, 5.07% (inactive).
As for `O=C(Nc1ccc(-c2nc3cc(Cl)ccc3c(=O)o2)cc1)c1ccco1`, the inhibition was 9.67% (inactive).
In the case of `CCOc1ccc(-c2nc3ccccc3c(=O)o2)cc1` it was 3.93% (inactive).
On to `COc1ccc(-c2nc3ccccc3c(=O)o2)cc1OC`, for which the inhibition is 12.4% (inactive).
As for `O=C(COc1ccccc1)Nc1cccc(-c2nnc(-c3ccccc3)o2)c1`, the inhibition is 14.9% (inactive).
The result for `CC(C)C(=O)Nc1cccc(-c2nc3ccccc3c(=O)o2)c1` reads 0.23% (inactive); that for `O=C1CC(c2ccc(Br)cc2)NC(c2ccc(Br)cc2)C1c1ccccc1` (centres undefined), 15.2% (inactive).
Take `Nc1cc(-c2ccccc2)nn1S(=O)(=O)c1ccc(Br)cc1`: the inhibition was 12.3% (inactive).
Turning to `COc1cc(SC)ccc1C(=O)Nc1ccc(C)cc1C`, the inhibition was 2.28% (inactive).
In the case of `Cc1onc(-c2ccccc2)c1C(=O)N1CCN(C)CC1`, the inhibition is -7.83% (inactive).
Regarding `Cc1cc(C(=O)N/N=C2\CC(=O)c3ccccc32)c(C)n1-c1ccccc1`, the inhibition is -0.53% (inactive).
